Assay results reported in PubChem BioAssay.
“And” between values parts separate entries of the source, which are not always exact repeats. Equal values may be shown once. The source made the active and inactive calls.

Assays:
[1] = A549 cell viability effects, profiling panel, calcein-AM fluorescence, 48 h, basal (AID 1162); conditions: higher = more signal
[2] = adipocyte viability effects, profiling panel, cell-based, 3T3-L1 adipocytes, calcein-AM fluorescence, 48 h, basal (AID 1163); conditions: 3T3-L1 adipocytes viability, higher = more signal
[3] = HepG2 cell viability effects, profiling panel, calcein-AM fluorescence, 48 h, basal (AID 1164); conditions: higher = more signal
[4] = MM1S cell viability effects, profiling panel, calcein-AM fluorescence, 48 h, basal (AID 1165); conditions: higher = more signal;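 further: viability of MM1S multiple myeloma cells under basal unstimulated conditions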
[5] = basal RPMI8226 viability, no added stimulus, profiling panel, cell-based, calcein-AM fluorescence, 48 h, PK04 Diversity Set (AID 1166); conditions: RPMI8226 myeloma viability, higher = more signal;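 further: cells grown under basal conditions without added stimulus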
[6] = basal HepG2 mitochondrial membrane potential changes, profiling panel, cell-based, JC-1 fluorescence, 24 h, 100 nL compound (AID 1167); conditions: higher = more signal
[7] = basal 3T3-L1 adipocyte mitochondrial potential changes, profiling panel, cell-based, JC-1 fluorescence, 3T3-L1 adipocytes, 24 h, 100 nL compound (AID 1168); conditions: JC-1 mitochondrial fluorescence, higher = more signal, called active from +8 up or from −8 down
[8] = basal RPMI8226 mitochondrial membrane potential changes, profiling panel, cell-based, JC-1 fluorescence, 24 h, 100 nL compound (AID 1169); conditions: RPMI8226 myeloma, JC-1 mitochondrial potential fluorescence, higher = more signal
[9] = basal MM1S mitochondrial membrane potential changes, profiling panel, cell-based, JC-1 fluorescence, 24 h, 100 nL compound (AID 1170); conditions: higher = more signal
[10] = A549 lung cancer cell viability effects, profiling panel, resazurin fluorescence, 24 h, PK04 Diversity Set (AID 1171); conditions: higher = more signal, called active from +8 up or from −8 down
Further: test concentration not given here.

SMILES	z-score [1]	z-score [2]	z-score [3]	z-score [4]	z-score [5]	z-score [6]	z-score [7]	z-score [8]	z-score [9]	z-score [10]
C=CCN(C(=O)C1N(c2c(Cl)cccc2CO)C(=O)C2C(C(=O)O)C3C=CC21O3)C(C)(C)C (stereo not given)	-0.875 and 0.96	0.766 and -0.202	0.613 and 1.78	0.64 and 1.54	-0.224 and -0.394	-0.536 and 0.627	-1.27 (inactive) and 1.46 (inactive)	-0.153 and 0.828	0.0478 and 1.11	-0.289 (inactive) and 0.361 (inactive)
C=CCN(CCCCC)C(=O)C1N(CCOCCO)C(=O)C2C(C(=O)O)C3C=CC21O3 (stereo not given)	-0.178 and -0.126	0.21 and -0.603	-0.499 and -0.87	0.226 and 1.03	-0.361 and 0.133	-0.562 and -0.928	-0.279 (inactive) and -0.227 (inactive)	0.252 and 0.715	0.377 and 0.103	-0.529 (inactive) and -1.03 (inactive)
C=CCN(C(=O)C(c1cccs1)N(C(=O)/C=C\C(=O)O)c1ccc(CCO)cc1)C(C)(C)C (stereo not given)	-0.392 and -0.51	-0.589 and -1.1	-0.0749 and -0.55	-1.18 and 0.821	0.3 and 0.317	-0.178 and -0.341	0.529 (inactive) and -0.179 (inactive)	0.185 and 0.0345	0.75 and 0.721	-0.0762 (inactive) and -0.389 (inactive)
C=CCN(C(=O)C1N(CCOCCO)C(=O)C2C(C(=O)O)C3C=CC21O3)c1ccc(OC)cc1 (stereo not given)	-0.0891 and 0.163	-0.24 and 0.366	0.136 and 0.857	0.963 and -0.688	-0.25 and 0.0863	0.191 and -1.15	0.124 (inactive) and 1.32 (inactive)	-0.0484 and 0.126	1.01 and 0.642	-0.237 (inactive) and 0.168 (inactive)
CC(CO)N1C(=O)[C@@H]2C3C(=O)OCCC=C[C@H]3OC23C=CCN(c2ccc4ccccc4c2)C(=O)[C@@H]13 (stereo not given in full)	-0.288 and -0.0156	0.0371 and -0.217	-0.463 and -0.565	0.0923 and 1.01	-0.526 and -0.237	-0.0969 and -0.0971	-0.684 (inactive) and -1.28 (inactive)	-0.904 and 0.195	0.238 and 0.275	-0.124 (inactive) and 0.0409 (inactive)
C=CCN(C(=O)C1N(c2ccc(CCO)cc2)C(=O)C2C(C(=O)O)C3C=CC21O3)c1ccc(OC)cc1 (stereo not given)	0.414 and -0.783	0.432 and 0.014	-0.535 and -0.905	1.02 and 1.1	-0.0159 and 0.492	-0.19 and -0.0346	-0.246 (inactive) and -0.356 (inactive)	-0.0146 and 0.609	-0.358 and 0.691	-1.23 (inactive) and 0.468 (inactive)
COc1ccc(COC(=O)NN=C2C[C@@H](O)[C@@H](O)[C@@H]3[C@@H]4C(=O)N(C(C)(C)C)C(=O)[C@@H]4CC[C@H]23)cc1	0.894	0.377	0.89	-0.156	0.0186	-0.206	1.14 (inactive)	0.704	-0.527	-0.581 (inactive)
C=CCN(CCCCC)C(=O)C1N(c2ccc(CCO)cc2)C(=O)C2C(C(=O)O)C3C=CC21O3 (stereo not given)	-0.0277 and -0.611	-0.0076 and 0.226	-0.97 and 0.288	0.867 and 0.199	-0.322 and -1.02	-0.587 and -1.1	-0.545 (inactive) and -0.407 (inactive)	0.647 and 0.562	0.743 and 0.912	-0.792 (inactive) and -0.842 (inactive)
C[C@@]1([C@@H](NC(=O)Cc2ccccc2)c2ccc(-c3ccccc3)cc2)C[C@H]1C1CCCCC1	-2.72 and -1.23 and -1.42	0.765 and -0.0714 and -0.863	-2.87 and -0.861 and -0.802	-2.91 and -1.81 and -2	-4.81 and -1.41 and -1.24	-3.9 and -0.895 and 0.848	0.111 (inactive) and -0.332 (inactive) and -1.75 (inactive)	-0.936 and -0.586 and -0.431	-1.71 and 0.0165 and -1.06	-0.609 (inactive) and 3.96 (inactive) and -0.816 (inactive)
C=CCN(Cc1ccccc1)C(=O)C1N(CCOCCO)C(=O)C2C(C(=O)O)C3C=CC21O3 (stereo not given)	0.457 and -0.65	1 and 0.0853	-0.475 and -1.46	0.443 and 1.02	0.953 and -1.25	0.341 and -0.0276	0.978 (inactive) and -0.925 (inactive)	0.747 and 0.0424	1.26 and -0.0145	-0.474 (inactive) and 0.0887 (inactive)
C=CCN(CCCC)C(=O)C1N(c2ccc(CCO)cc2)C(=O)C2C(C(=O)O)C3C=CC21O3 (stereo not given)	-0.635 and 0.444	0.79 and 0.378	-0.97 and -0.116	0.853 and 1.11	-0.0527 and 0.0382	-0.63 and 0.869	-0.915 (inactive) and 1.18 (inactive)	0.16 and 0.0627	0.748 and 1.93	-0.223 (inactive) and -0.442 (inactive)
C=CCN1C(=O)[C@]2(O[C@H](CCn3cc(CCO)nn3)[C@@H]([Si](C)(C)c3ccc(OC)cc3)[C@@H]2C)c2cc(N3C(=O)c4cccc5cccc3c45)ccc21	-3.83 and -4.13	-1.83 and -2.41	-4.65 and -4.73	-2.66 and -2.87	-4.33 and -4.37	-1.51 and 1.37	5.29 (inactive) and 4.16 (inactive)	-0.877 and -0.786	-2.27 and -1.98	-6.11 (inactive)
C=CCN(C(=O)C(c1cccs1)N(CCOCCO)C(=O)/C=C\C(=O)O)C(C)(C)C (stereo not given)	1.01 and 1.61	-0.515 and -0.161	1.25 and 0.41	1.62 and 0.903	0.116 and 0.954	1.07 and 0.991	1.16 (inactive) and 0.0544 (inactive)	0.28 and -0.0177	0.987 and 0.588	0.111 (inactive) and -0.422 (inactive)
